Data: PubChem BioAssay (Tox21)
Records with an inconclusive call do not appear. The source made the active and inactive calls. Unless noted, the call rests on the fitted dose curve; in most records, active means well fitted curve in the direction sought with a large enough effect in the repeat runs; inconclusive means weak or mixed curves; inactive means no such curve, though single readings can be large; an effect the other way counts as inactive or inconclusive.

Key:
[1] = qHTS assay to identify small molecule agonists of the peroxisome proliferator-activated receptor delta (PPARd) signaling pathway - cell viability counter screen (AID 743211); further: on the % scale 0 is the no-effect control and ±100 the full control effect; nearly all actives have a fitted effect of over 55% in size
Summary of the method: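 Tox21 library compounds, delivered in DMSO, were incubated 17 h with PPARd-bla HEK293H cells; cytotoxicity was taken from CellTiter-Glo luminescence read 30 min after reagent addition.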

[2] = molecular target: Peroxisome proliferator-activated receptor delta (Homo sapiens) (UniProt Q03181); test: qHTS assay to identify small molecule agonists of the peroxisome proliferator-activated receptor delta (PPARd) signaling pathway (AID 743212; calls by dose curve; further: on the % scale 0 is the no-effect control and ±100 the full control effect)
Peroxisome proliferator-activated receptor delta (Homo sapiens), sequence (Q03181 whole entry, looked up): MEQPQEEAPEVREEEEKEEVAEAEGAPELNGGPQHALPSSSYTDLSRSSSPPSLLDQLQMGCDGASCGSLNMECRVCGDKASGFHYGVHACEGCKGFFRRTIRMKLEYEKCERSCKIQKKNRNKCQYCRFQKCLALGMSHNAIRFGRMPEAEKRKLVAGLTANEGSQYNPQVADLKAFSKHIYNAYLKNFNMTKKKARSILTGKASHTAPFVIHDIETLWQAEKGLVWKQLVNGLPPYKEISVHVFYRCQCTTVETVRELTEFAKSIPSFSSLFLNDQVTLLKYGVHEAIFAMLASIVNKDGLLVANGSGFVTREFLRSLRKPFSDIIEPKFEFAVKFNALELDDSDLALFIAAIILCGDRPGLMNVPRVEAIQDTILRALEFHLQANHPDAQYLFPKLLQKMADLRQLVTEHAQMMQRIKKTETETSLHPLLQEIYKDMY
Summary of the method: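 Read-out: beta-lactamase FRET fluorescence after 2 h room-temperature incubation with LiveBLAzer B/G substrate. Cells were HEK293H carrying a UAS-bla reporter for PPARd, treated at 37 C with DMSO-dissolved compounds.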

[3] = qHTS assay to identify small molecule antagonists of the peroxisome proliferator-activated receptor delta (PPARd) signaling pathway - cell viability counter screen (AID 743213); further: on the % scale 0 is the no-effect control and ±100 the full control effect; nearly all actives have a fitted effect of over 50% in size
Summary of the method: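 Cytotoxicity counter screen: CellTiter-Glo luminescence read 30 min after addition, in the same wells as the reporter assay. There, PPARd UAS-bla HEK293H cells (3000/well) were treated 17 h at 37 C with compound and 300 nM L165041.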

[4] = molecular target: Peroxisome proliferator-activated receptor delta (Homo sapiens) (UniProt Q03181); test: qHTS assay to identify small molecule antagonists of the peroxisome proliferator-activated receptor delta (PPARd) signaling pathway (AID 743215; active means well fitted inhibition curve with a large enough effect in the signal ratio in the repeat runs, not every such curve was filed as active; the % refers to the signal ratio;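 further: cells stimulated with agonist L165041 at 300 nM final during compound exposure; series mostly up to about 62 µM; on the % scale 0 is the no-effect control and ±100 the full control effect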)
Summary of the method: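 Here, a reporter line (HEK293H, beta-lactamase under a UAS) measures PPARd signaling. Compounds are tested against agonist L165041 at 300 nM final concentration over 17 h at 37 C, with fluorescence read after substrate.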

[5] = qHTS assay to identify small molecule agonists of the farnesoid-X-receptor (FXR) signaling pathway - cell viability counter screen (AID 743218); further: on the % scale 0 is the no-effect control and ±100 the full control effect; nearly all actives have a fitted effect of over 45% in size
Summary of the method: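 Quantitative HTS counter screen measuring ATP-based viability via CellTiter-Glo luminescence in HEK 293T cells carrying a UAS-driven beta-lactamase reporter, after 16 h compound exposure at 37 C.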

[6] = qHTS assay to identify small molecule antagonists of the farnesoid-X-receptor (FXR) signaling pathway - cell viability counter screen (AID 743221; active means well fitted cell-killing curve with a large enough effect in the repeat runs, not every such curve was filed as active; further: on the % scale 0 is the no-effect control and ±100 the full control effect; nearly all actives have a fitted effect of over 50% in size)
Summary of the method: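 Cytotoxicity is taken from ATP luminescence (CellTiter-Glo, 30 min, room temperature) in FXR-bla HEK 293T cells previously incubated 16 h at 37 C with compound and chenodeoxycholic acid at 50 uM final.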

[7] = molecular target: Vitamin D3 receptor (Homo sapiens) (UniProt P11473); test: qHTS assay to identify small molecule agonists of the vitamin D receptor (VDR) signaling pathway (AID 743222; calls by dose curve; further: on the % scale 0 is the no-effect control and ±100 the full control effect)
Vitamin D3 receptor (Homo sapiens), sequence (P11473 whole entry, looked up): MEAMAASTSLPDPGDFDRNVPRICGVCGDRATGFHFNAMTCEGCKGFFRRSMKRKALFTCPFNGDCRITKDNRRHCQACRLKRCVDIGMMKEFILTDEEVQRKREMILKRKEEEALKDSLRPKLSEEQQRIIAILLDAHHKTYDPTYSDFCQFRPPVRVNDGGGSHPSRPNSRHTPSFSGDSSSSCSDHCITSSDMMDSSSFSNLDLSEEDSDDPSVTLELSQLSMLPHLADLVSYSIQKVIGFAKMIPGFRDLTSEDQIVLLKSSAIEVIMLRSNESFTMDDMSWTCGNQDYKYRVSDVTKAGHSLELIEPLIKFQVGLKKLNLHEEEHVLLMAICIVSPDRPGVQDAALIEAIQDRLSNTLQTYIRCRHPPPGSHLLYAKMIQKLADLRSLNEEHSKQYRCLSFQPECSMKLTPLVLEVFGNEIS
Summary of the method: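 Tox21 cell reporter format: VDR-bla line, 16 h compound exposure in 5% CO2 at 37C, then fluorescence intensity after 2 h with LiveBLAzer B/G FRET substrate.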

[8] = molecular target: Vitamin D3 receptor (Homo sapiens) (UniProt P11473); test: qHTS assay to identify small molecule antagonists of the vitamin D receptor (VDR) signaling pathway (AID 743223; active means well fitted inhibition curve with a large enough effect in the signal ratio in the repeat runs, not every such curve was filed as active; the % refers to the signal ratio; further: on the % scale 0 is the no-effect control and ±100 the full control effect)
Summary of the method: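 Quantitative HTS in VDR-bla reporter cells stimulated with 1alpha,25-dihydroxyvitamin D3, 3 nM final. Compound exposure 16 h, 37C, 5% CO2. Read-out: beta-lactamase FRET substrate fluorescence, 2 h RT.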

[9] = qHTS assay to identify small molecule agonists of the vitamin D receptor (VDR) signaling pathway - cell viability counter screen (AID 743224); further: series mostly up to about 63 µM; on the % scale 0 is the no-effect control and ±100 the full control effect; nearly all actives have a fitted effect of over 50% in size
Summary of the method: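 CellTiter-Glo viability readout on VDR-bla cells, measured after 16 h of compound treatment at 37C in the same wells.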

[10] = qHTS assay to identify small molecule antagonists of the vitamin D receptor (VDR) signaling pathway - cell viability counter screen (AID 743225); further: on the % scale 0 is the no-effect control and ±100 the full control effect; nearly all actives have a fitted effect of over 50% in size
Summary of the method: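 Same-well multiplex: following 16 h treatment of HEK 293T cells carrying a UAS-driven beta-lactamase reporter with compound and agonist (3 nM final), and a 2 h FRET substrate step, CellTiter-Glo was added and luminescence read after 30 min.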

[11] = qHTS assay to identify small molecule agonists of the NFkB signaling pathway (AID 1159509; active means well fitted curve in the direction sought with a large enough effect in the signal ratio in the repeat runs, not every such curve was filed as active; the % refers to the signal ratio)
Summary of the method: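 Readout: FRET fluorescence, 405 nm excitation, 460/530 nm emission; beta-lactamase expression disrupts FRET. Cells: ME-180 stably carrying NF-kB-driven bla reporter. Compound exposure 5 hr, 37 C, 5% CO2.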

[12] = qHTS assay to identify small molecule agonists of the NFkB signaling pathway - cell viability counter screen (AID 1159515; calls by dose curve; further: series mostly up to about 61 µM; on the % scale 0 is the no-effect control and ±100 the full control effect; nearly all actives have a fitted effect of over 55% in size)
Summary of the method: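 Tox21 library compounds were tested for cytotoxicity against NFkB-bla ME-180 cells during a 5 hr exposure at 37 C. CellTiter-Glo luminescence served as the viability read-out.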

[13] = qHTS assay to identify small molecule agonists of the endoplasmic reticulum stress response signaling pathway (AID 1159516; active means well fitted activation curve with a large enough effect in the signal ratio in the repeat runs, not every such curve was filed as active; the % refers to the signal ratio; further: on the % scale 0 is the no-effect control and ±100 the full control effect)
Summary of the method: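 Fluorescence at 460 and 530 nm (405 nm excitation) reports beta-lactamase from an ER stress response element in HeLa cells treated 5 hr at 37 C.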

[14] = qHTS assay to identify small molecule agonists of the endoplasmic reticulum stress response signaling pathway - cell viability counter screen (AID 1159517; calls by dose curve)
Summary of the method: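 Steps: seed 1,500 ESRE-bla HeLa cells per well; incubate overnight at 37 C, 5% CO2; add compounds in DMSO for 5 hr; run FRET substrate 2 hr RT; add CellTiter-Glo, wait 30 min, read luminescence.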

[15] = molecular target: Nuclear receptor ROR-gamma (Homo sapiens) (UniProt P51449); test: qHTS assay to identify small molecule antagonists of the retinoid-related orphan receptor gamma (ROR-gamma) signaling pathway (AID 1159521)
Summary of the method: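 Inducible-expression reporter assay: doxycycline (1 uM final) switched on RORγ in CHO cells bearing a ROR response element-luciferase construct, with test compounds present from 2 h beforehand. Decreased luminescence after 16 h defined antagonist activity.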

[16] = qHTS assay to identify small molecule agonists of the AP-1 signaling pathway - cell viability counter screen (AID 1159525; calls by dose curve; further: nearly all actives have a fitted effect of over 55% in size)
Summary of the method: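 Same-well cytotoxicity counter screen of the Tox21 10K library in ME-180 cells. The readout is ATP-dependent luminescence after 5 h compound treatment. Data are normalised to DMSO and tetra n-octyl ammonium bromide controls.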

[17] = qHTS assay to identify small molecule agonists of the AP-1 signaling pathway (AID 1159526; calls by dose curve; further: on the % scale 0 is the no-effect control and ±100 the full control effect)
[18] = molecular target: Bile acid receptor (Homo sapiens) (UniProt Q96RI1); test: qHTS assay to identify small molecule antagonists of the farnesoid-X-receptor (FXR) signaling pathway (AID 743217; active means well fitted inhibition curve with a large enough effect in the signal ratio in the repeat runs, not every such curve was filed as active; the % refers to the signal ratio; further: on the % scale 0 is the no-effect control and ±100 the full control effect)
Bile acid receptor (Homo sapiens), sequence (Q96RI1 whole entry, looked up): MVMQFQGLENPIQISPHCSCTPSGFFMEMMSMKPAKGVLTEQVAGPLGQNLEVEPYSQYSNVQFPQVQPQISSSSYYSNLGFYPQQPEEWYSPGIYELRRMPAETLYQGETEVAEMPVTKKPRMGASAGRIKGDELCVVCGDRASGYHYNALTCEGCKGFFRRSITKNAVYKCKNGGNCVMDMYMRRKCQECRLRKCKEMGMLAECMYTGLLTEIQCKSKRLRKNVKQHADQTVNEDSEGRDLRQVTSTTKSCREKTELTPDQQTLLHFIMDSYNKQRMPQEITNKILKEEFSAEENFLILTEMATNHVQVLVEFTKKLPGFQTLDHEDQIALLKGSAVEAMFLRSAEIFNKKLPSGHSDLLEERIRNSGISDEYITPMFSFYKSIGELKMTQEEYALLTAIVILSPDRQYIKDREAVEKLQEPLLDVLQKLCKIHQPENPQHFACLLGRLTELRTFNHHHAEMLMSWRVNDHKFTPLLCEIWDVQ
Summary of the method: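 Test compounds are pin-transferred onto FXR-bla HEK 293T cells, then chenodeoxycholic acid is added at 50 uM final. After 16 h at 37 °C, LiveBLAzer B/G substrate is applied for 2 h at room temperature and fluorescence read.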

[19] = molecular target: Bile acid receptor (Homo sapiens) (UniProt Q96RI1); test: qHTS assay to identify small molecule agonists of the farnesoid-X-receptor (FXR) signaling pathway (AID 743220; active means well fitted activation curve with a large enough effect in the signal ratio in the repeat runs, not every such curve was filed as active; the % refers to the signal ratio; further: on the % scale 0 is the no-effect control and ±100 the full control effect)
Summary of the method: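 FXR-UAS-bla HEK 293T cells carrying a UAS-driven beta-lactamase reporter were plated for 5 h at 37C/5% CO2, then exposed to DMSO-dissolved Tox21 10K compounds for 16 h at 37C. A LiveBLAzer B/G FRET substrate was loaded for 2 h at room temperature before fluorescence reading.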

[20] = qHTS assay to identify small molecule antagonists of the retinoid-related orphan receptor gamma (ROR-gamma) signaling pathway - cell viability counter screen (AID 1159520)
Summary of the method: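 Tet-on ROR gamma CHO cells were given compounds for 2 hr, then doxycycline hyclate at 1 uM final, and incubated 16 hr at 37 C. Viability was measured as ATP content by CellTiter-Glo luminescence.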

CCCC(C)CC (configuration not stated)
inactive: outcome [1] | outcome [2] | outcome [3] | outcome [4] | Potency [5] | outcome [6] | outcome [7] | outcome [8] | outcome [9] | outcome [10] | outcome [11] | outcome [12] | outcome [13] | outcome [14] | outcome [15] | outcome [16] | outcome [17]

Nc1c(NC/C=C\COc2cc(CN3CCCCC3)ccn2)c(=O)c1=O
inactive: outcome [1] | outcome [2] | outcome [3] | outcome [4] | outcome [18] | Potency [5] | outcome [19] | outcome [6] | outcome [8] | outcome [9] | outcome [10] | outcome [11] | outcome [12] | outcome [13] | activity, negative = cytotoxicity [20] 0% [at 19 µM] | activity change, negative = inhibition [15] -0.0898% [at 19 µM] | viability change, negative = cytotoxic [16] -1.48% [at 15.8 µM] | activation [17] -3.62% [at 15.8 µM]

CCCCCCCCC(=O)OCC
inactive: outcome [1] | outcome [2] | outcome [3] | outcome [4] | Potency [5] | outcome [6] | outcome [7] | outcome [8] | outcome [9] | outcome [10] | outcome [11] | outcome [12] | outcome [13] | outcome [20] | outcome [15] | outcome [16] | outcome [17]

CO/N=C(/C(=O)N[C@@H]1C(=O)N2C(C(=O)O)=C(Cn3nnc(C)n3)CS[C@H]12)c1csc(N)n1
inactive: outcome [1] | outcome [3] | outcome [18] | Potency [5] | outcome [6] | outcome [7] | outcome [8] | outcome [9] | outcome [10] | outcome [11] | outcome [12] | outcome [13] | outcome [14] | outcome [15] | outcome [16] | outcome [17]

CC(C)COC(=O)COc1ccc(Cl)cc1Cl
inactive: outcome [1] | outcome [2] | outcome [3] | outcome [4] | outcome [18] | Potency [5] | outcome [19] | outcome [6] | outcome [7] | outcome [8] | outcome [9] | outcome [10] | outcome [11] | outcome [12] | outcome [13] | outcome [14] | outcome [16] | outcome [17]

O=C(O)c1ccc(OCCN2CCCCC2)cc1
inactive: outcome [1] | outcome [2] | outcome [3] | outcome [4] | Potency [5] | outcome [6] | outcome [7] | outcome [8] | outcome [9] | outcome [10] | outcome [11] | outcome [12] | outcome [13] | outcome [14] | outcome [15] | outcome [16] | outcome [17]

O=C1OC(=O)c2cc(Oc3ccc4c(c3)C(=O)OC4=O)ccc21
inactive: outcome [1] | outcome [18] | outcome [19] | outcome [6] | outcome [7] | outcome [9] | outcome [10] | outcome [11] | outcome [12] | outcome [13] | outcome [14] | outcome [16] | outcome [17]

CCCO
inactive: outcome [1] | outcome [2] | outcome [3] | outcome [4] | Potency [5] | outcome [6] | outcome [7] | outcome [9] | outcome [10] | outcome [11] | outcome [12] | outcome [13] | outcome [15] | outcome [16] | outcome [17]

CCCCCC(=O)OCC
inactive: outcome [1] | outcome [3] | Potency [5] | outcome [19] | outcome [6] | outcome [7] | outcome [8] | outcome [9] | outcome [10] | outcome [11] | outcome [12] | outcome [13] | outcome [20] | outcome [16] | outcome [17]

CCCOC(=O)CCCCC(=O)OCCC
inactive: outcome [1] | outcome [2] | outcome [3] | Potency [5] | outcome [6] | outcome [7] | outcome [9] | outcome [10] | outcome [11] | outcome [12] | outcome [13] | outcome [20] | outcome [15] | outcome [16] | outcome [17]

Nc1ccc(C(=O)OCC(O)CO)cc1 (configuration not stated)
inactive: outcome [1] | outcome [3] | Potency [5] | outcome [6] | outcome [7] | outcome [8] | outcome [9] | outcome [11] | outcome [12] | outcome [13] | outcome [14] | outcome [15] | outcome [16] | outcome [17]

CCOC(=O)CCc1ccccc1
inactive: outcome [1] | outcome [2] | outcome [3] | outcome [4] | Potency [5] | outcome [6] | outcome [7] | outcome [8] | outcome [9] | outcome [10] | outcome [11] | outcome [12] | outcome [13] | outcome [14] | outcome [15] | outcome [16] | outcome [17]
